Screening data deposited in PubChem by several laboratories.
PrP 5UTR inh: inhibition of PrP 5' UTR reporter expression | cell-based PrP 5' UTR mRNA reporter, plate reader | inhibition, % (no concentration beside the values) | actives 0.35% (n = 340,000) | AID 488862; in the data active = inhibition above about 52%; note: 0 = median of the neutral control wells
Sa RN4220 lethal: S. aureus RN4220 growth inhibition; OD600, 16 h; inhibition, % (test concentration not listed); actives 0.33% (n = 330,000); AID 1259311; in the data active = inhibition above about 85%;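 note: plate controls were untreated cells for no effect and reference antibiotic for full effect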
ugtP null kill: kills S. aureus RN4220 lacking UgtP. S. aureus RN4220 ugtP deletion, OD600 growth, 16 h. growth inhibition, % (concentration not given with the values). actives 0.54% (n = 330,000). AID 1259309; in the data active = growth inhibition above about 68%;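 note: plate controls were untreated wells for no effect and antibiotic for full effect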
PfHsp40 rescue: rescue of PfHsp40-mediated yeast toxicity; S. cerevisiae expressing PfHsp40, growth rescue, ATP luminescence; growth rescue, % at 12.5 µM; actives 0.68% (n = 340,000); AID 504582; in the data active = growth rescue above about 28%, passing the limit was not always enough;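 note: yeast W303a lacking pdr1 and pdr3 grown in galactose medium; growth measured after three days at 30 °C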
CCHFV vOTU inh: CCHFV vOTU protease inhibition; Pep-AMC fluorescence; inhibition, % at 11.5 µM; actives 0.55% (n = 370,000); AID 651958; in the data active = inhibition above about 30%; note: 0% = vehicle wells with enzyme and 100% = no enzyme wells
PrPC surface inh: inhibitors of human cell surface prion protein PrPC; P04156; TR-FRET read-out; inhibition, % at 13.8 µM; actives 0.43% (n = 370,000); AID 720596; in the data active = inhibition above about 24%; note: 0% = median of the test wells and 100% = reference compound wells
PrPC TRFRET cf: confirmation of inhibitors of cell surface human prion protein; actives 65% (n = 1,500); inhibition, % at 13.8 µM; shares compounds with PrPC surface inh; cell surface PrPC level, TR-FRET; in the data active = inhibition above about 25%
LD9 cytotox: kills or reduces viability of LD9 cells in PrPc counter-screen | shares compounds with PrPC surface inh | LD9 cells cytotoxicity, luminescence viability | inhibition, % at 13.8 µM | actives 29% (n = 1,500) | AID 743201; in the data active = inhibition above about 9.5%
Starred values were filed as active, the others as inactive; . = no result shown. In the library only some 2.1% were active in any assay of this set; here they are far more common.

SMILES	PrP 5UTR inh	Sa RN4220 lethal	ugtP null kill	PfHsp40 rescue	CCHFV vOTU inh	PrPC surface inh	PrPC TRFRET cf	LD9 cytotox
COC(=O)Cc1c(C)c2ccc(OCC(=O)N3CCCC3)c(C)c2oc1=O	-3.2	2.7	3.0	-0.1	-55.2	27.6*	27.6*	-5.1
O=C(NN=Cc1ccco1)Nc1cccc(Cl)c1	.	-0.6	-22.3	.	.	.	.	.
CCOc1ccc(C(=O)NC(=S)Nc2ccc(N3CCCCC3)cc2)cc1[N+](=O)[O-]	-9.9	0.6	30.9	4.0	6.0	-2.4	.	.
Cc1ccc(S(=O)(=O)N2CCC3(CC2)OCCN3S(=O)(=O)c2cccs2)cc1	-17.5	2.7	9.7	9.1	12.7	1.5	.	.
CC(NC(=O)CSc1ccc(S(=O)(=O)N2CCOCC2)cn1)c1ccc(Cl)cc1Cl (stereo not drawn)	-15.9	-0.9	-5.7	0.3	8.9	26.7*	4.7	2.6
CN(C)[C@@H]1C(=O)C(C(N)=O)=C(O)[C@@]2(O)C(=O)C3=C(O)c4c(O)cccc4[C@@](C)(O)[C@H]3[C@H](O)[C@@H]12	-8.4	.	.	21.8	17.2	-7.2	.	.
CC[n+]1c(/C=C/N(C)c2ccccc2)oc2ccc(Cl)cc21	-3.3	.	.	-1.4	18.7	-3.5	.	.
Cc1c(OCC(N)=O)ccc2c(-c3ccccc3)cc(=O)oc12	-21.7	4.8	-3.6	-0.3	15.3	26.6*	-9.1	-2.6
CC1CCN(c2ccc(C(=O)Nc3ccc4c(c3)OCO4)cc2[N+](=O)[O-])CC1	-5.7	-9.9	-9.8	2.0	17.3	73.5*	77.1*	4.2
CCOC(=O)C1C2COc3ccc(Br)cc3C2N2C(=O)N(c3cccc(F)c3)C(=O)[C@@]12C (stereo partly drawn)	.	10.7	2.1	.	.	.	.	.
CCCCC1=CC2=C(c3ccco3)C(=O)C(C)(OC(=O)c3ccc(OC)cc3)C(=O)C2=CN1CCc1ccccn1 (stereo not drawn)	-10.9	-1.3	-0.3	0.5	6.3	25.8*	33.3*	-3.5
COc1ccccc1CNc1nc(Nc2cccc(-c3cnco3)c2)c2sccc2n1	.	.	.	.	1.5	25.4*	33.2*	34.8*
Brc1ccc2nc(-c3ccco3)c(Cc3ccccc3)n2c1	.	.	.	.	21.6	37.1*	66.3*	1.3
CCOC(=O)C(=O)N(C)c1c(CC)nc2c(OCCC3CCCCC3)cccn12	.	.	.	.	16.9	10.1	.	.
CCc1nc2ccccc2[nH]c1=O	1.5	4.8	-6.0	-1.7	1.9	37.5*	0.0	-5.7
COC(=O)c1ccc(C23CC4(C2)C(CN(C)C4c2ccccc2)C3c2ccc(C(F)(F)F)cc2)cc1 (stereo not drawn)	.	-5.8	7.4	.	.	.	.	.
COc1ccc(C=NNc2nnc(Cc3ccc(OC)c(OC)c3)c(=O)[nH]2)cc1OC	.	-2.0	0.2	.	.	.	.	.
O=C(CSc1ncnc2ccccc12)Nc1ccc2c(c1)OCCO2	-50.6	-2.0	19.7	0.6	18.3	39.5*	50.2*	-5.8
O=C(NN=Cc1cc(Br)c(O)c(Br)c1O)c1cccnc1	.	5.2	4.2	.	.	.	.	.
COc1ccc2cnn(-c3ccc(OC(F)(F)F)cc3)c(=O)c2c1OC	-46.5	3.9	5.9	10.3	-11.2	-0.1	.	.
Cc1cc(OCC(C)C)ccc1/C(O)=C1/C(=O)C(=O)N(Cc2cccnc2)C1c1ccncc1 (stereo not drawn)	-9.2	-7.2	-9.0	2.0	10.1	34.8*	53.9*	-0.4
Cc1cccc2sc(NC(=O)c3cc(S(=O)(=O)N(C)C)ccc3N3CCCC3)nc12	-9.5	3.5	5.7	0.4	-0.1	49.5*	31.0*	-9.8
C#CCOCCOCCOCCNc1nc(N2CCOCC2)nc(N2CCN(C(=O)CCCCCCCCCCNC(=O)C(CCC(=O)O)n3cc(CCCCCN)nn3)CC2)n1 (stereo not drawn)	.	7.4	5.1	.	.	.	.	.
COc1ccc(C(=O)Nc2ccc(-c3n[nH]c(=S)o3)cc2)cc1OC	-15.1	8.8	-0.4	3.0	-7.4	-1.1	.	.
COc1ccc(C(=O)NCc2ccc3c(c2)cc(C)n3C)cc1OC	30.5	-2.6	-2.5	-1.5	10.2	45.4*	8.0	-1.2
SMILES	PrP 5UTR inh	Sa RN4220 lethal	ugtP null kill	PfHsp40 rescue	CCHFV vOTU inh	PrPC surface inh	PrPC TRFRET cf	LD9 cytotox
CCc1ccc(C(=O)NNc2ccc(Cl)cc2)cc1	-38.7	-5.2	14.5	7.8	21.8	30.8*	42.9*	3.0
CC(=O)O[C@@H]1C=C[C@](C)(O)C[C@@H](C)CC=C[C@H]2[C@H](O)[C@@](C)(O)[C@@H](C)[C@H]3[C@H](Cc4ccccc4)NC(=O)[C@@]312	.	3.1	-3.8	.	.	.	.	.
CC(Cn1nnc([N+](=O)[O-])n1)=NNC(=O)c1ccc(O)cc1	.	-3.2	7.0	.	.	.	.	.
CC1CN(C(C)CO)C(=O)c2cccc(NC(=O)c3ccncc3)c2OC1CN(C)Cc1ccc(C(=O)O)cc1 (stereo not drawn)	.	8.8	2.0	.	.	.	.	.
N#CC(=NNc1ccc(F)cc1)C(=O)C1CC1	.	18.3	5.0	.	.	.	.	.
O=C(O)c1cccc2c1-c1ccc([N+](=O)[O-])cc1C2=O	-34.6	.	.	-2.1	13.1	-44.9	.	.
CC(C)Cn1c(=O)c(C(=O)N/N=C/c2cccc(F)c2)c(O)c2ccccc21	21.5	.	.	-0.9	-1.6	1.6	.	.
O=c1c(=Cc2ccc(O)cc2)sc2n1C(c1ccccc1)C(c1ccccc1)=NN=2 (stereo not drawn)	.	-25.9	13.5	.	.	.	.	.
Cn1nnnc1SCc1nc2scc(-c3ccccc3)c2c(=O)[nH]1	-31.4	3.2	-3.3	-0.3	3.1	11.6	.	.
CCCc1ccc(C(=O)NNc2cc(Cl)ccc2Cl)cc1	-4.1	5.2	15.6	14.3	-1.9	24.9*	27.1*	5.0
CC(C)OC(=O)c1ccc(S(N)(=O)=O)o1	-17.6	1.8	0.3	3.5	11.5	-6.1	.	.
CCN(CC)S(=O)(=O)c1ccc(NC(=O)CSc2ncnc3ccccc23)cc1	-3.0	5.5	-6.1	4.8	-2.9	47.1*	59.8*	-12.8
CC(C)(C)CCNc1nc(-c2ccccn2)nnc1-c1ccccc1	.	.	.	.	.	27.9*	27.2*	33.5*
CN(C)C=Nc1cc(=O)n(C)c(=O)n1Cc1ccccc1	.	3.7	1.4	.	.	.	.	.
COC(=O)c1ccc(C(c2c(N)n(CC(C)C)c(=O)[nH]c2=O)N2CCN(c3ccccc3)CC2)cc1 (stereo not drawn)	-11.0	1.4	5.4	-0.2	-10.6	29.7*	10.1	10.5*
O=C(c1cc(COc2ccc3ncccc3c2)on1)N1CCCC1	-2.2	4.1	0.6	-0.9	0.4	42.4*	42.4*	8.9
